Assay outcomes: PubChem BioAssay, National Center for Advancing Translational Sciences (NCATS)
Sampled rows, rich in hits. Any-hit rate of the full collection: about 7.3%.
NPC1 promoter act – activators of NPC1 promoter | Huh7 NPC1 promoter luciferase reporter, 24 h | AID 485313 | Potency, µM (top dose mostly 9.22 µM), without a hit: at the highest dose activation, actives largely listed as activators | 320,000 tested, 2.4% active; also: % of control where 0% means no effect; nearly all actives have a fitted effect of over 60% in size
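In 1536-well qHTS, Huh7 cells harboring an NPC1 promoter–luciferase construct received compound for 24 h; activation was quantified by luminescence following luciferase reagent addition.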
SMN2 splice up – SMN2 splice variant enhancement. 210,000 tested, 2.8% active. HEK293 SMN2-luciferase splicing reporter, luminescence, 30-36 h. Potency, µM (highest dose often 46.1 µM), without a hit: at the top dose activity change, positive = activation, most hits filed as activators. AID 1458; also: % of control where 0% means no effect; nearly all actives have a fitted effect of over 55% in size
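HEK293 cells carry an SMN2 […]–luciferase reporter in which exon 7 inclusion puts luciferase in frame. Cells were plated 10-12 h before compound addition, then incubated 30-36 h at 37C. ONE-Glo luminescence was read; sodium butyrate at 4.5 mM final served as control.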
Rab9 promoter act – activators of Rab9 promoter; Potency, µM (highest dose often 9.22 µM), without a hit: at the top dose activation, negative = inhibition, most hits filed as activators; Huh7 Rab9 promoter-luciferase reporter, luminescence, 24 h; 320,000 tested, 2.8% active; also: % of control where 0% means no effect; nearly all actives have a fitted effect of over 60% in size
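Luminescence read-out: Huh7 cells stably expressing Rab9-luciferase, treated 24 h with compound at 37 °C, then lysed with luciferase reagent for 10 min at ambient before reading.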
FLuc counter – firefly luciferase modulation, counter-screen for miR-21 project | purified FLuc, Km substrates, luminescence inhibition | P08659 | 360,000 tested, 6.9% active | Potency, µM (highest dose often 57.5 µM), for inactives: at the top dose activity change, negative = inhibition, most hits filed as inhibitors;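 also: plate controls were vehicle for no effect and reference inhibitor for full effect; nearly all actives have a fitted effect of over 55% in size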
Target sequence (P08659 whole entry, looked up): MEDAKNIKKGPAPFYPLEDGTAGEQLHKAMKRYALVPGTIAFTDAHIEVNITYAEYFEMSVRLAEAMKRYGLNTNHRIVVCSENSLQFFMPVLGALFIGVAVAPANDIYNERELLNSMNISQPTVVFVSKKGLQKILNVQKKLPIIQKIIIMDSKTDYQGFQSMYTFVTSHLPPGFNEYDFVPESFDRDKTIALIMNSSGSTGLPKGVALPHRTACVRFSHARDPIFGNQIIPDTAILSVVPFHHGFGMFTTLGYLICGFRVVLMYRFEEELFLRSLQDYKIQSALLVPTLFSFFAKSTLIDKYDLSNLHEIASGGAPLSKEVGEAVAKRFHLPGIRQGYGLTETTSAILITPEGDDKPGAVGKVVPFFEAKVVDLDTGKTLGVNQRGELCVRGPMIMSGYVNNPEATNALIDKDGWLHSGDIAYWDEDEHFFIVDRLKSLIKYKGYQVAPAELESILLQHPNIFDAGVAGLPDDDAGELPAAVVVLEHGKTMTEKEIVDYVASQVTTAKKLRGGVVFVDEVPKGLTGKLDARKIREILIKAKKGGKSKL
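Purified P. pyralis luciferase, 10 nM final, with Km-level 10 uM D-luciferin and 10 uM ATP in 50 mM Tris acetate pH 7.5, 10 mM Mg acetate, 0.01% Tween-20, 0.05% BSA; 6-point qHTS titration about 60 µM downward; luminescence read.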
ELG1 genotox – genotoxicity induction in ELG1-luciferase HEK293T cells | HEK293T ELG1-luciferase reporter, luminescence, 16 h | Potency, µM (top dose mostly 46 µM), for the others: at the highest dose activity change, positive = activation, hits mostly activators | 330,000 tested, 1.3% active | AID 504466; also: % of control where 0% means no effect; nearly all actives have a fitted effect of over 60% in size
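Genotoxic stress is detected as increased luminescence from luciferase-tagged ELG1 in HEK293T cells, measured with ONE-Glo after a 16 hr treatment at 37 °C.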
uPA surface inh – cell surface uPA generation inhibition. Potency, µM (doses to about 38.3 µM), for inactives: at the highest dose activity change, negative = inhibition, usual class: inhibitors. 330,000 tested, 0.31% active. AID 540303. cell surface uPA generation assay, qHTS; active = well fitted inhibition curve with a large enough effect; inconclusive = small, poorly fitted or top-dose-only effect; inactive = no such curve, though single readings can be large or run the other way; tested in mouse RAW 264.7 cells; also: % is scaled to controls: 0 for no effect and ±100 for the full control effect; nearly all actives have a fitted effect of over 55% in size
Active calls of the source: *; ? = inconclusive; . = no result shown; [ ] = remark or other dose. Unless noted, calls follow the shape of the dose curve; as a rule, active = well fitted curve in the direction sought with a large enough effect; inconclusive = small, poorly fitted or top-dose-only effect, or another doubt; inactive = no such curve, though single readings can be large; an effect the other way counts as inactive or inconclusive. Potency is read from the fitted curve at half-maximal effect.

SMILES	NPC1 promoter act	SMN2 splice up	Rab9 promoter act	FLuc counter	ELG1 genotox	uPA surface inh
Cc1ccc(C(=O)Nc2ccccc2C(=O)NC(Cc2c[nH]c3ccccc23)C(=O)O)cc1 (stereo not drawn)	11%	23%	21%	11µM*	9%	-3%
NC(=O)c1ccc(NC(=O)c2cnc3ccccc3n2)cc1	?	.	2.5µM*	?	?	7%
Cc1ccc2nc(NC(=O)c3ccc(Cn4cc(Cl)cn4)o3)sc2c1	10%	-32%	14%	7.6µM*	1%	-2%
O=C(Nc1ccc2nc(-c3cccnc3)[nH]c2c1)c1ccccc1F	1%	0%	8%	15µM*	8%	-6%
CCc1cc2c(=O)n(CC(=O)NC3CCCCC3)cnc2s1	-1%	.	9%	-1%	2%	6%
Fc1ccc(/C=C/c2nnc(-c3cccs3)o2)cc1	2.2µM*	13µM*	1.1µM*	2.7µM*	10µM*	-2%
CCCCCCCCCCCCCCCCOC[C@H](COP(=O)([O-])OCC[N+](C)(C)C)OC(=O)NC	.	3%	.	.	.	.
Clc1ccc(/C=N/N2CCCCC2)cc1	12%	.	22%	11µM*	12%	1%
Cc1nc2ccc(S(=O)(=O)N(CC(=O)Nc3ccc(Cl)cc3)Cc3ccccc3)cc2s1	.	.	.	-12%	.	.
CN(C)c1ncc2nc(-c3cccs3)c(=O)n(C3CC3)c2n1	.	0%	.	.	.	.
O=C(NCCOc1ccccc1)C1CCCCC1	?	20µM*	3.2µM*	?	?	2%
Nc1nnc(SCC(=O)c2ccc3ccccc3c2)s1	4.5µM*	?	4µM*	19µM*	12µM*	4%
COc1ccc(NC(=O)c2ccc(OCC3CCCO3)cc2)cc1Cl (stereo not drawn)	?	.	?	2.4µM*	7%	?
CC(C)C[C@@H](CC(=O)N[C@@H](CCC(=O)O)CC(=O)O)NC(=O)[C@@H]1CCCC[C@H]1NC(=O)C[C@H](CCCN)NC(=O)C[C@H](CO)NC(=O)[C@@H]1CNCC[C@H]1N	.	1%	.	.	.	.
O=c1c2ccccc2nc2n1CCc1c-2[nH]c2ccccc12	2.9µM*	7.9µM*	2.9µM*	0.95µM*	3.3µM*	?
O=c1[nH]c2ccc(Cl)cc2c(O)c1-c1ccccc1	1%	8%	-3%	9.5µM*	1%	-4%
COc1ccc(-c2coc3cc(O)c(OC)cc3c2=O)cc1	26%	.	?	?	?	?
CCOc1[nH]n(-c2ccccc2)c(=O)c1C=Nc1ccc(OC)cc1	-5%	-9%	2%	?	-7%	-7%
CC(=O)c1c(C)[nH]c(C(=O)NCCc2cccc(C)c2)c1C	?	11%	?	17µM*	6%	-5%
CCOCC(=O)Nc1nc2ccc(S(C)(=O)=O)cc2s1	2%	?	16%	?	7%	3%
CC(=O)c1sc(NC(=O)c2ccc(F)cc2)nc1-c1ccccc1	?	?	26%	?	?	2%
CCN(CC)c1ccc(/C=N/N2CCOCC2)c(O)c1	?	8.9µM*	3.5µM*	13µM*	?	-3%
CCc1ccc(NC(=O)c2[nH]c(C)c(C(C)=O)c2C)cc1	1.6µM*	.	1.6µM*	12µM*	?	-2%
CC(NC(=O)c1cc2ccccc2o1)c1ccccc1 (stereo not drawn)	0%	.	-12%	-10%	-3%	6%
CC(=O)OC1CCC2(C)C(=CC=C3C2CCC2(C)C3CCC2C(C)/C=C/C(C)C(C)C)C1(C)C (stereo not drawn)	.	2%	.	.	.	.
SMILES	NPC1 promoter act	SMN2 splice up	Rab9 promoter act	FLuc counter	ELG1 genotox	uPA surface inh
COc1ccccc1N1CCN(CC2CN3C(=O)N(C)c4ccccc4C3=N2)CC1 (stereo not drawn)	.	-7%	.	.	.	.
O=C(NCCOc1ccccc1)c1ccc2c(c1)OCO2	0.28µM*	2.5µM*	0.28µM*	0.76µM*	?	-21%
c1ccc(CCc2nc3ccccc3[nH]2)cc1	?	.	?	17µM*	?	?
CC1CCCCN1S(=O)(=O)c1ccc(C(=O)Nc2sccc2C(N)=O)cc1 (stereo not drawn)	?	20µM*	?	21µM*	?	-4%
Cc1nc(N)sc1C(=O)N/N=C/c1ccc([N+](=O)[O-])cc1	?	.	0%	-1%	12%	-2%
Cc1cccc(NC(=O)c2cc(-c3cc(C)c(C)cc3O)n[nH]2)c1	0.89µM*	.	0.56µM*	?	?	-2%
COC(=O)c1ccc(OC(=O)c2ccco2)cc1	10%	1%	-2%	?	2%	2%
COc1ccc(C(=O)COC(=O)c2ccc(N(C)C)cc2)cc1	21%	5%	?	1%	-2%	1%
CN(C)c1ccc(NC(=S)NCC2CCCO2)cc1 (stereo not drawn)	17%	13µM*	23%	?	?	-2%
CNS(=O)(=O)c1cccc(C(=O)OCC(=O)Nc2ccc(-c3nc4ccc(C)cc4s3)cc2)c1	0.5µM*	1.1µM*	?	4.8µM*	0.73µM*	-8%
CCN(CC)c1ccc(CNc2ccc3c(c2)ncn3CC)cc1	1%	.	2%	-5%	3%	-5%
Cc1nc(-c2ccccc2)sc1CCNC(=O)c1ccco1	.	.	.	-10%	.	.
CCCC(=O)OCC(=O)Nc1ccc(N=Nc2ccccc2)cc1	2.2µM*	16µM*	3.5µM*	9.5µM*	21µM*	-6%
CCCOc1ccc(C(=O)CCC(=O)OCC(=O)N2CC(=O)Nc3ccccc32)cc1	-2%	-2%	-7%	17µM*	-1%	-1%
O=C(CNC(=O)c1ccccc1)OCC(=O)c1ccccc1Cl	6%	.	-2%	-16%	-6%	0%
COC(=O)C1=C(C)N(Cc2ccc(C)cc2)C(=O)/C1=C\c1cc(OC)c(OC)c(OC)c1	-4%	?	0%	4%	?	-7%
COc1ccc(-c2c(C)nn3c(NC4CCCC4)cc(C)nc23)cc1OC	-13%	.	-3%	-13%	-8%	8%
CC(C=NNC(=O)C(=O)NN=CC(C)=Cc1ccccc1)=Cc1ccccc1	.	.	.	.	.	-7%
COc1ccc(Cl)cc1NC(=S)NNC(=O)c1cccnc1	0%	.	1%	?	-1%	-1%
O=C(Nc1ccc2oc(-c3cc(Br)ccc3Cl)nc2c1)c1ccc2ccccc2c1	.	-6%	.	-8%	.	.
CCCCc1nnc(NC(=O)C2CCCO2)s1 (stereo not drawn)	11%	35µM*	28%	-2%[2.3 µM]	15%	18%
CCn1c(=S)[nH]c2cc(S(=O)(=O)N3CCCCC3)ccc21	-3%	.	-4%	7%	9.2µM*	-15%
CCOc1ccc(-c2cc(-c3nc(-c4cc(OC)c(OC)c(OC)c4)no3)[nH]n2)cc1	.	.	.	21µM*	.	.
COc1cccc(C(=O)NN=C2CCCC2)c1	-3%	.	9%	6%	1%	2%
Cc1ccc(C(=O)Nc2cccc(C(=O)O)c2)cc1S(=O)(=O)N1CCCC1	.	11µM*	.	0.095µM*	.	.
CN(C(=O)CO/N=C/c1ccc(OC(F)F)cc1)C1CCS(=O)(=O)C1 (stereo not drawn)	1%	4%	-2%	0%	2%	4%
